In the library only some 11% were active in any assay of this set; here they are far more common.
ALDH1A1 inh – blocks purified human ALDH1A1 activity; P00352; Purified ALDH1A1, NADH fluorescence, propionaldehyde substrate; Potency, µM (titrated, usually from 75.3 µM), inactives show at the highest dose activity, negative = inhibition, actives largely listed as inhibitors; actives 7.3% (n = 220,000); AID 1030;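 further: potency means the concentration at half of the fitted maximal effect; plate controls were no enzyme wells and a reference inhibitor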
HPGD inh – blocks human HPGD enzyme activity; actives 4.3% (n = 150,000); P15428; AID 894; purified HPGD, NADH fluorescence kinetic, PGE2 substrate; Potency, µM, for inactives: top-dose activity change, negative = inhibition, most hits filed as inhibitors; further: potency means the concentration at half of the fitted maximal effect
Target sequence (P15428 whole entry, looked up): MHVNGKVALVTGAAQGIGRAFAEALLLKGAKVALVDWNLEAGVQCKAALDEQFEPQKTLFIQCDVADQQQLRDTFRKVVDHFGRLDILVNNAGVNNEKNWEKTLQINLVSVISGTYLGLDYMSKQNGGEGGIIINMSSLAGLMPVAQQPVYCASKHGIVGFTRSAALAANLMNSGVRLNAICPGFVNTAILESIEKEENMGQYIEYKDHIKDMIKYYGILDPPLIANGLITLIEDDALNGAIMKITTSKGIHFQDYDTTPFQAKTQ
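NADH formation kinetics: reaction with 30 uM PGE2 and 1 mM NAD+ (final), 20 nM enzyme, Tris-HCl pH 8 with Tween 20, after 15 min compound preincubation at room temperature. Fluorescence change, last versus first of five reads.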
NPSR antag – antagonists of human neuropeptide S receptor cAMP signaling; actives 1% (n = 220,000); Q6W5P4; CHO-NPSR cells, cAMP TR-FRET, antagonist mode; Potency, µM (highest dose often 38.3 µM), inactives show top-dose activity change, negative = inhibition, hits mostly inhibitors; AID 1461; active means well fitted curve in the direction sought with a large enough effect; inconclusive means small, poorly fitted or top-dose-only effect, or another doubt; inactive means no such curve, though single readings can be large; an effect the other way counts as inactive or inconclusive; further: potency means the concentration at half of the fitted maximal effect; nearly all actives have a fitted effect of over 50% in size
Target sequence (Q6W5P4 whole entry, looked up): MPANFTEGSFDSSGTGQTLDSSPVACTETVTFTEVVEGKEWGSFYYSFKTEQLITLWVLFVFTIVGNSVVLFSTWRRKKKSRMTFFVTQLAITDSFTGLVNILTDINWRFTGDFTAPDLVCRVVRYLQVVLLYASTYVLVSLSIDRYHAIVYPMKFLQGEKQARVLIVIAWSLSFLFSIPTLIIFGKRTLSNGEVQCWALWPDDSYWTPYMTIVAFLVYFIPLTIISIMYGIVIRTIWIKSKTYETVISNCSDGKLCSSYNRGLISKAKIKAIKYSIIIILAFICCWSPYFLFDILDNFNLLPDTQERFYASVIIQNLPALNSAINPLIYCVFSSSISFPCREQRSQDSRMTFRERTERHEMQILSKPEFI
IMPase Li inh – IMPase inhibition in cells with lithium potentiation. AID 1457. actives 0.35% (n = 210,000). CHO-M1 cells, IP1 TR-FRET (IP-One), carbachol + lithium. Potency, µM (top dose mostly 59.4 µM), inactives show top-dose activity, negative = IMPase inhibition, hits mostly inhibitors; active means well fitted curve in the direction sought with a large enough effect; inconclusive means small, poorly fitted or top-dose-only effect, or another doubt; inactive means no such curve, though single readings can be large; an effect the other way counts as inactive or inconclusive;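 further: IP1 builds up when IMPase is blocked and the TR-FRET signal falls; potency means the concentration at half of the fitted maximal effect; plate controls were basal vehicle for no effect and high inhibitor control for full effect; nearly all actives have a fitted effect of over 50% in size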
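Lithium-sensitised IP1 accumulation assay; M1-expressing CHO cells treated 30 min at 37C with compound. Competitive antibody detection by time-resolved FRET followed a 10 min room-temperature lysis step.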
IMPase inh – cell-permeable inhibitors of inositol monophosphatase (IMPase); P97697; CHO-M1 cells, IP1 accumulation, HTRF TR-FRET ratio; inhibition (IP1 accumulation), % at 46.1 µM; 120,000 tested, under 10 active; active means well fitted curve in the direction sought with a large enough effect in the signal ratio, not every such curve was filed as active; inconclusive means small, poorly fitted or top-dose-only effect, or a change in a side signal; inactive means no such curve, though single readings can be large or run the other way; the % refers to the signal ratio;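 further: cells stimulated with carbachol in lithium chloride buffer; plate controls were DMSO basal wells for no effect and reference inhibitor wells for full effect; higher means more IMPase inhibition seen as more IP1 and lower FRET ratio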
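Cellular IMPase inhibition is scored as a rise in cytosolic IP1, detected by competitive TR-FRET between d2-labelled IP1 and a europium anti-IP1 antibody. M1-expressing CHO cells were stimulated with carbachol for 30 min at 37C, with lithium (50 mM LiCl) present in the buffer.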
PNC inhibitor – inhibitors of perinucleolar compartment assembly | PC3M PTB-GFP, PNC prevalence imaging, 16 h; hits give low values | activity change (PNC), negative = inhibition, % at 10 µM | actives 3.1% (n = 140,000);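 active means readout at or below -70, meaning at least 70% loss of cells showing the perinucleolar compartment, a nuclear body marking cancer cells; inconclusive means readout between -30 and a set limit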;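 further: plate controls were DMSO wells for no effect and camptothecin positive control wells for full effect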
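Read-out is percentage of cells bearing a perinucleolar compartment, from automated 20x imaging of fixed, Hoechst-stained PC3M PTB-GFP cells. Cells were seeded 4 h, then exposed 16 h to compound (23 nl of library stock) in duplicate plates.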
* hit, by the source's call; [ ] = remark or other dose. Unless noted, the call rests on the fitted dose curve; in most records, active means well fitted inhibition curve with a large enough effect (not every such curve was filed as active); inconclusive means small, poorly fitted or top-dose-only effect, or another doubt; inactive means no such curve, though single readings can be large or run the other way. Unless noted, on the % scale 0 is the no-effect control and ±100 the full control effect.

How did O=C(/C=C/c1ccco1)NC(=S)Nc1cccc(-c2nc3ccccc3o2)c1 do in these assays?
ALDH1A1 inh: inconclusive; HPGD inh: -18%; NPSR antag: 1.6µM*; IMPase Li inh: 7%[38.3 µM]; IMPase inh: 1; PNC inhibitor: 31

How did COC(=O)c1cc(C)sc1NC(=O)CCCC(=O)O do in these assays?
ALDH1A1 inh: 0%; HPGD inh: -13%; NPSR antag: -7%[46.1 µM]; IMPase Li inh: 18%[38.3 µM]; IMPase inh: 3; PNC inhibitor: -119*

How did CN(/C(=N\S(=O)(=O)c1ccccc1)C(F)(F)F)c1ccccc1 do in these assays?
ALDH1A1 inh: 28µM*; HPGD inh: -19%; NPSR antag: -7%[46.1 µM]; IMPase Li inh: 14%[38.3 µM]; IMPase inh: 9; PNC inhibitor: 25

Results for Cc1ncc(CSc2nnnn2-c2ccccc2)c(N)n1 ?
ALDH1A1 inh: inconclusive; HPGD inh: -2%; NPSR antag: -2%[46.1 µM]; IMPase Li inh: 1%[38.3 µM]; IMPase inh: inconclusive; PNC inhibitor: 8

How did COc1ccc(NS(=O)(=O)c2coc(C(N)=O)c2)cc1Cl do in these assays?
ALDH1A1 inh: 0%; HPGD inh: -4%; NPSR antag: 7%[46.1 µM]; IMPase Li inh: 3%; IMPase inh: 3; PNC inhibitor: -2

What do the screens show for `CC1CCN(S(=O)(=O)c2ccc(C(=O)NCc3ccc4c(c3)OCO4)cc2)CC1`?
ALDH1A1 inh: -4%; HPGD inh: -7%; NPSR antag: -14%[46.1 µM]; IMPase Li inh: 14%[38.3 µM]; IMPase inh: 3; PNC inhibitor: inconclusive

What do the screens show for `COC(=O)C1CCN(C(=O)COC(=O)c2n[nH]c3ccccc23)CC1`?
ALDH1A1 inh: -9%; HPGD inh: inconclusive; NPSR antag: -13%[46.1 µM]; IMPase Li inh: -5%[38.3 µM]; IMPase inh: -3; PNC inhibitor: -14

Results for COc1ccc(C(=O)CNc2ccccc2CO)cc1 ?
ALDH1A1 inh: 14µM*; NPSR antag: -9%; IMPase Li inh: -11%

Results for CCc1ccc(/C=N/NC(=O)c2cc(C)on2)s1 ?
ALDH1A1 inh: -3%; HPGD inh: -18%; NPSR antag: 1%; IMPase Li inh: 3%; PNC inhibitor: 113

What do the screens show for `Cc1noc(C)c1-c1cncnc1NCc1cccnc1`?
ALDH1A1 inh: 25µM*; IMPase Li inh: 14%

Results for CNC(=O)/C(C#N)=C/c1cc(C)n(-c2ccc(N3CCOCC3)cc2)c1C ?
ALDH1A1 inh: inconclusive; NPSR antag: 12%

How did O=C(O)CCN1C(=O)c2ccc(NC(=O)CSc3ccccc3)cc2C1=O do in these assays?
ALDH1A1 inh: inconclusive; HPGD inh: 20µM*; NPSR antag: 15%; IMPase Li inh: -4%; IMPase inh: -13; PNC inhibitor: -26

How did CCOC(=O)c1cnn(-c2ncnc3sc4c(c23)CCC4)c1N do in these assays?
ALDH1A1 inh: 3%; HPGD inh: 7.9µM*; NPSR antag: -27%[46.1 µM]; IMPase Li inh: -1%[38.3 µM]; IMPase inh: 5; PNC inhibitor: 0

How did N#C/C(=C\c1cccc(OC(=O)c2cccs2)c1)C(N)=O do in these assays?
ALDH1A1 inh: -6%; HPGD inh: 25µM*; NPSR antag: 3%; IMPase Li inh: 2%; PNC inhibitor: inconclusive

How did CC(C)(C)c1ccc(S(=O)(=O)Nc2ccc3c(c2)COC3=O)cc1 do in these assays?
ALDH1A1 inh: 4.5µM*; NPSR antag: -16%; IMPase Li inh: 12%

How did CCN(CC)c1ccc(C(=O)N/N=C(\C)c2cccnc2)cc1 do in these assays?
ALDH1A1 inh: inconclusive; NPSR antag: -4%; IMPase Li inh: 4%

How did COCCn1cnnc1SCC(=O)Nc1cccc(S(=O)(=O)N2CCCCCC2)c1 do in these assays?
ALDH1A1 inh: inconclusive; HPGD inh: -4%; NPSR antag: 8%; IMPase Li inh: -3%; PNC inhibitor: -1

How did COc1ccc(OC)c(C2=C[N+](=O)C(C)(C)C(C)(C)N2[O-])c1 do in these assays?
ALDH1A1 inh: -6%; HPGD inh: -2%; NPSR antag: -12%[46.1 µM]; IMPase Li inh: 19%[38.3 µM]; IMPase inh: 2; PNC inhibitor: inconclusive

What do the screens show for `CC(NC(=O)c1nn(C)c(=O)c2ccccc12)c1ccccc1` (centres undefined)?
ALDH1A1 inh: 16µM*; HPGD inh: -10%; NPSR antag: 19%[46.1 µM]; IMPase Li inh: 8%; IMPase inh: -12; PNC inhibitor: 39

How did Cc1cc(OC(=O)c2ccccc2Br)cc(=O)n1C do in these assays?
ALDH1A1 inh: 6%; HPGD inh: 13µM*; NPSR antag: 2%[46.1 µM]; IMPase Li inh: -15%[38.3 µM]; IMPase inh: 1; PNC inhibitor: 23

Results for O=C1c2ccccc2NC(c2cn[nH]c2-c2ccc(Cl)cc2)N1O (centres undefined) ?
ALDH1A1 inh: 10%; HPGD inh: -6%; NPSR antag: 8%; IMPase Li inh: -6%; PNC inhibitor: 38

Results for C=CCn1c(SCC(=O)NCCOC)nc2scc(-c3ccco3)c2c1=O ?
ALDH1A1 inh: 7.9µM*; HPGD inh: -13%; NPSR antag: inconclusive; IMPase Li inh: 7%[38.3 µM]; IMPase inh: -6; PNC inhibitor: 11

How did COc1ccccc1/C=C/CN1CCCC(CO)(Cc2cccc(Cl)c2)C1 (centres undefined) do in these assays?
ALDH1A1 inh: inconclusive; NPSR antag: inconclusive; IMPase Li inh: 14%

How did COc1ccc(-n2cc(C(=O)c3ccccc3O)cn2)cc1 do in these assays?
ALDH1A1 inh: inconclusive; NPSR antag: -11%; IMPase Li inh: 2%

What do the screens show for `COC(=O)c1ccc(CSc2cc(C)c3cc(C)cc(C)c3n2)o1`?
ALDH1A1 inh: 13µM*; NPSR antag: -44%; IMPase Li inh: 21%

What do the screens show for `CCOC(=O)C1CCN(Cc2ccc(F)c(F)c2)CC1`?
ALDH1A1 inh: inconclusive; HPGD inh: -3%; NPSR antag: 1%[46.1 µM]; IMPase Li inh: 27%[38.3 µM]; IMPase inh: -2; PNC inhibitor: -101*

Results for N#Cc1nc(Cc2cccc3ccccc23)oc1NCCN1CCOCC1 ?
ALDH1A1 inh: 4%; HPGD inh: -3%; NPSR antag: -3%[46.1 µM]; IMPase Li inh: 19%[38.3 µM]; IMPase inh: 11; PNC inhibitor: inconclusive

How did CCCc1nc2ccccc2c(C(=O)OCC(=O)NCc2ccc3c(c2)OCO3)c1CC do in these assays?
ALDH1A1 inh: inconclusive; HPGD inh: -8%; NPSR antag: -32%; IMPase Li inh: 1%; PNC inhibitor: -18

How did C[C@@H]1/C(=N/O)CC2C[C@@H]1C2(C)C do in these assays?
ALDH1A1 inh: 11µM*; HPGD inh: -5%; IMPase Li inh: 1%
